According to PubChem BioAssay (NCI):
“And” between values parts separate entries of the source, which are not always exact repeats. Equal values may be shown once. This is part of a sample that, as a whole, favours compounds with a hit. Of some 79,000 tested, about 15% had one in any assay. Some compounds were tested as several samples or in several runs, with calls that do not always agree. The source made the active and inactive calls. Cut-off read from the data, not from the text of the source: active = growth inhibition above about 70%; inactive = the rest.

What was measured:
[1] = NCI Yeast Anticancer Drug Screen. Data for the rad50 strain (AID 155);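 note: 0% = growth of vehicle-only cultures of the same strain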; conditions: S. cerevisiae rad50 strain growth inhibition; at 50.0 µM; stronger effect = higher value
Procedure, shortened: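 Compounds were tested on a yeast strain with an engineered DNA damage repair alteration; the reported value is growth inhibition normalised to vehicle treatment.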

[2] = NCI Yeast Anticancer Drug Screen. Data for the mec2-1 strain (AID 157); conditions: S. cerevisiae mec2-1 strain, at 50.0 µM, stronger effect = higher value
Procedure, shortened: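 Test agents were screened against the mec2-1 yeast strain, with defined DNA repair or cell cycle alteration. Growth was scored as inhibition against vehicle-only controls.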

[3] = NCI Yeast Anticancer Drug Screen. Data for the sgs1 mgt1 strain (AID 161);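 note: 0% = growth of cultures given vehicle only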; conditions: S. cerevisiae sgs1 mgt1 strain, at 50.0 µM, stronger effect = higher value
Procedure, shortened: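 Read-out: growth inhibition vs vehicle controls. Cells: mutant yeast strain deficient in DNA damage repair.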

[4] = NCI Yeast Anticancer Drug Screen. Data for the cln2 rad14 strain (AID 165);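 note: 0% = growth equal to vehicle treated cultures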; conditions: S. cerevisiae cln2 rad14 strain, at 50.0 µM, stronger effect = higher value
Procedure, shortened: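 Growth of compound-exposed yeast (cln2 rad14 genotype) measured and expressed as inhibition relative to vehicle.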

[5] = NCI Yeast Anticancer Drug Screen. Data for the bub3 strain (AID 167); conditions: S. cerevisiae bub3 mutant strain, at 50.0 µM, stronger effect = higher value
Procedure, shortened: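 Growth of a checkpoint-deficient yeast mutant is measured after compound exposure. Values represent inhibition relative to vehicle.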

[6] = NCI Yeast Anticancer Drug Screen. Data for the mlh1 rad18 strain (AID 175); conditions: S. cerevisiae mlh1 rad18 strain growth inhibition; at 50.0 µM; stronger effect = higher value
Procedure, shortened: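 In this whole-cell yeast screen, a strain with altered DNA damage repair is challenged with compound, and its growth is measured against matched vehicle-treated controls.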

Measured: growth inhibition

CN(C)CCNC(=O)c1ccc([N+](=O)[O-])c(C(C)(C)C(=O)Nc2ccc(N(CCCl)CCCl)cc2)c1
inactive: [1] -1% | [2] -24.4% | [3] 8.9% | [4] -44.2% | [5] -10.8% | [6] -24.9%

COc1ccc(NC(=O)/C(=N/NC(N)=S)C2C(=O)NC(=S)NC2=O)c(OC)c1
inactive: [1] -17.4% | [2] -4% | [3] -4.55% | [4] -21.9% | [5] -8.9% | [6] -25%

COC(CN1CCOCCOCCOCC1)CN1CCOCCOCCOCC1
inactive: [1] -9.3% | [2] -6.55% | [3] -29.1% | [4] 15.4% | [5] 14.2% | [6] -17.8%

CSCC(NP1(=O)SC(NN=C2CCCCC2)=NC1(C)C)C(=O)O (stereo unspecified)
inactive: [1] 12.2% | [2] 3.95% | [3] 2% | [4] -5.5% | [5] -0.15% | [6] 18.6%

CC1NCCc2c1[nH]c1cc(O)ccc21 (stereo unspecified)
inactive: [1] 4.55% | [2] -10.9% | [3] 5.5% | [4] -9.2% | [5] -21.5% | [6] 3.1%

c1c[nH]c(Cc2ncc(Cc3cnc[nH]3)[nH]2)n1
inactive: [1] 4.4% | [2] -20.6% | [3] -9.55% | [4] 21.8% | [5] -13% | [6] -9.6%

O=C(Nc1ccccc1Cl)Oc1c(Cl)cc(S(=O)(=O)F)cc1Cl
inactive: [1] 20.4% | [2] 33.6% | [3] 34.1% | [4] 32.6% | [5] -2.05% | [6] 44.2%

CCCCCCCCCCCCCC[As](=O)(O)O
inactive: [1] 6.4% | [2] 17.9% | [3] 21.3% | [4] 1.65% | [5] 4.5% | [6] 44.5%

C/C1=N\NC(=O)c2ccccc2C(=O)N/N=C(\C)c2cccc1n2.O=[N+]([O-])[O-].[Zn+2]
inactive: [1] -8.85% | [2] -7.3% | [3] -10.2% | [4] 5.8% | [5] -38% | [6] -5.05%

O=C(O)C(=O)O.[Ti].[c-]1[c-][c-][cH-][c-]1.[c-]1[c-][c-][cH-][c-]1
inactive: [1] 23.9% | [2] 14.9% | [3] 29.6% | [4] -54.7% | [5] 24% | [6] 29.7%

O=c1oc2cc(O)ccc2c(O)c1C(c1cccnc1)c1c(O)c2ccc(O)cc2oc1=O
inactive: [1] 0.75% | [2] 1.25% | [3] 11.7% | [4] -0.05% | [5] -0.5% | [6] -80.5%

COP(=O)(OC)C(=O)c1ccc(C)cc1
inactive: [1] 14.7% | [2] -6.05% | [3] 1.55% | [4] -36.8% | [5] 15.9% | [6] -7%

COC(=O)C(N)Cc1ccc(OC)c(N(CCCl)CCCl)c1 (stereo unspecified)
inactive: [1] 17% | [2] -0.6% | [3] -11.2% | [4] 2.8% | [5] 3% | [6] 6.55%

Cc1cc(Cl)ccc1NC(=O)/C(CC(=O)CC(c1ccccc1)c1c(O)c2ccccc2oc1=O)=N\O (stereo unspecified)
inactive: [1] -14.9% | [2] -8.4% | [3] 3.05% | [4] -37.6% | [5] -29.1% | [6] -5.8%

OC(CN(C1CCCCC1)C1CCCCC1)c1ccc(Cl)c(Cl)c1 (stereo unspecified)
inactive: [1] -3.1% | [2] -30.9% | [3] -14.4% | [4] -36% | [5] 35.4% | [6] -28.2%

O=[N+]([O-])NC1=NCCN1CCO
inactive: [1] -8.85% | [2] -3.95% | [3] -2.15% | [4] -16.6% | [5] -26.1% | [6] -18.9%

COc1cccc(C=O)c1OC
inactive: [1] 15.8% and 43.1% | [2] 2.2% and 24.1% | [3] 4.2% and 20.9% | [4] 27.1% and -7.95% | [5] 3.5% and 12.7% | [6] 47% and 37.1%

CC(C)CC(=O)[O-].CC(C)CC(=O)[O-].N.N.N.N.[Co+3].[O-][Cl+3]([O-])([O-])[O-]
inactive: [1] -0.8% and -12.4% | [2] 9.7% and 11.6% | [3] -28.9% and -24.1% | [4] 10.3% and 1.35% | [5] 15.8% and -0.6% | [6] -14.5% and 2.55%

CCN(CCCl)c1cc(C(N)=O)c([N+](=O)[O-])cc1[N+](=O)[O-]
inactive: [1] -1.25% | [2] -8.7% | [3] 9% | [4] 3.8% | [5] 5.25% | [6] -19.6%

CCC[CH2][Sn]([Br])([CH2]CCC)[CH2]CCC
active: [1] 91.2% | [2] 97.8% | [3] 95.8% | [4] 96% | [5] 89.4% | [6] 97.3%

c1ccc(N2CCNCC2)cc1 (tested in a mixture with another compound)
inactive: [1] -18.1% and 5.8% | [2] 6.7% and -16.3% | [3] -26.1% and -5.8% | [4] -4% and -48.5% | [5] 10.2% and 10.3% | [6] -27.7% and -4.65%

CCOP(=O)(CSCCC1(C)NC(=O)NC1=O)OCC (stereo unspecified)
inactive: [1] 8.6% | [2] -9.7% | [3] 23.9% | [4] 2.65% | [5] 7.2% | [6] 7.45%

O=C1C(=O)c2ccccc2C(O)=C1CN(CCCl)CCCl
inactive: [1] 31.6% | [2] 17.9% | [3] 27.2% | [4] -21.9% | [5] 30.8% | [6] 29.8%

O=C([O-])C[OH+]c1ccc(Cl)cc1Cl.O=C([O-])C[OH+]c1ccc(Cl)cc1Cl.[Ni+2]
inactive: [1] 10.3% | [2] 21.6% | [3] 18.9% | [4] 3.1% | [5] 3.85% | [6] 41.5%

O=[Te]=O
inactive: [1] 20.4% | [2] -8.15% | [3] 17.4% | [4] 5% | [5] 5.55% | [6] 11.4%

Nc1ccc([As](O)O)c(C(=O)O)c1
inactive: [1] -15.1% | [2] -24.1% | [3] -27.9% | [4] -2.35% | [5] -26.3% | [6] -35.6%

CC(C)(C)[Si](C)(C)OC(=O)CCCc1ccc(N(CCCl)CCCl)cc1
inactive: [1] 12.1% | [2] -9.9% | [3] -10.2% | [4] 9.4% | [5] -21.7% | [6] -47.1%

CC1=CC(=O)C=CC1=O
inactive: [1] 39.1% | [2] 52.3% | [3] 28.9% | [4] 12.4% | [5] 11.3% | [6] 55.4%

Cc1cc2c(C(C)C)c(O)c(O)c(C=O)c2c(O)c1-c1c(C)cc2c(C(C)C)c(O)c(O)c(C=O)c2c1O
52.6% (inactive) and 71.2% (active): [2]
inactive: [1] 47.7% and 59.2% | [3] 41.1% and 46.5% | [4] 47.6% and 67.5% | [5] 49.1% and 43.6% | [6] 60.2% and -27%

[Co].[NH2-].[NH2-].[NH2-].[NH2-].[NH2-].[NH2-]
inactive: [1] -5% and 8.1% | [2] -15.3% and 9.05% | [3] -5.4% and 6.25% | [4] -19.8% and 10.1% | [5] 2.3% and 23.4% | [6] -2.9% and -5.85%

CCCCCCCCCCCCCCC[As](=O)(O)CCCCCCCCCCCCCCC
inactive: [1] 21.8% | [2] 0.75% | [3] 11.9% | [4] 8.45% | [5] 6.75% | [6] 12.9%

CC(C)(C)c1ccc(C(C)(C)OO)cc1
inactive: [1] 31.6% | [2] -0.7% | [3] 18.3% | [4] 12.3% | [5] 10.2% | [6] 6.2%

Cc1cccc2c(=O)c([Se]c3coc4c(C)cccc4c3=O)coc12
inactive: [1] -12.4% | [2] -15.2% | [3] -48.2% | [4] -5.8% | [5] -13.2% | [6] -30.1%

CC1=C(C#N)C2(CCN(C)CC2)C(C#N)=C(C)N1
inactive: [1] 13.3% | [2] 8.75% | [3] 3.05% | [4] -27.9% | [5] -3% | [6] -4.4%

CN(C)c1ccc2c(c1)Cc1ccccc1-2
inactive: [1] 1% | [2] -8.65% | [3] 18.2% | [4] -24.1% | [5] 44% | [6] -25.8%

CCOC(=O)CC(=O)C(F)(F)F.CCOC(=O)CC(=O)C(F)(F)F.[Ni]
inactive: [1] -21% | [2] 14.4% | [3] -12.2% | [4] 24.4% | [5] 12.6% | [6] -0.95%

CC(=O)OC1CCC2(C)C3CCC4(C)C(c5ccc(=O)oc5)CC5OC54C3CCC2(O)C1 (stereo unspecified)
inactive: [1] 40% | [2] 2.75% | [3] 19.6% | [4] -1.8% | [5] -2.2% | [6] 2.3%

NC(=O)C(Cl)(Cl)Cl
inactive: [1] -6.6% | [2] 9.25% | [3] 6.1% | [4] 4.95% | [5] -5.65% | [6] 12.4%

CCCCCCCCCC[C@@H](O)[C@@H]1CC[C@@H]([C@@H]2CC[C@@H]([C@@H](O)CCCCCCCCCC[C@H](O)CC3=CC(C)OC3=O)O2)O1 (stereo partly specified)
inactive: [1] -3.45% | [2] -0.4% | [3] 18.8% | [4] 31% | [5] -11.7% | [6] -21.9%

CCC(=O)c1ccc(C)cc1
inactive: [1] -11.5% | [2] 1.2% | [3] -10.4% | [4] -16.7% | [5] 4.2% | [6] -3.45%

CCC1(CC)C(=O)NC(=O)N(C)C1=O
inactive: [1] 33.4% | [2] 10.2% | [3] 31.5% | [4] 28.8% | [5] 8.25% | [6] 24.7%

O=C(O)C(=O)O.[Ru].c1cnc2c(c1)ccc1cccnc12.c1cnc2c(c1)ccc1cccnc12
inactive: [1] 25.1% | [2] -10.9% | [3] 2.95% | [4] 5.45% | [5] -2.2% | [6] 5.25%

O=C(Nc1cc(S(=O)(=O)F)ccc1Cl)Oc1ccc([N+](=O)[O-])cc1
inactive: [1] 17.4% | [2] 53.2% | [3] 38.3% | [4] 11.3% | [5] 20.1% | [6] 32.5%

Cc1ccc(N2CC=C(c3ccccc3)OP2(=O)N(CCCl)CCCl)cc1 (stereo unspecified)
active: [1] 76.8% | [2] 84.8% | [3] 75.4% | [4] 80.7% | [5] 87.9% | [6] 70.2%

COc1cc(C2c3cc4c(cc3C(O)[C@H]3COC(=O)C23)OCO4)cc(OC)c1O (stereo partly specified)
inactive: [1] -38.8% | [2] -50.8% | [3] -27.1% | [4] -1.8% | [5] -13.9% | [6] 38.6%

O=S(=O)(O)O.[Co+2].[NH-]CC[NH-].[NH-]CC[NH-].[NH-]CC[NH-]
inactive: [1] 11.1% | [2] 21.9% | [3] 9.75% | [4] 17.8% | [5] 3.2% | [6] 1%
